Results: PubChem BioAssay AID1159580 (chemical genetic matrix, 2015)
Out of some 5,500 compounds screened, about 2,000 (36%) were called active. Inconclusive results (about 18%) are left out. Rule as the data show it: active = normalized growth mostly below about 0.91 (no sharp cut-off); inconclusive = no clear call, values can overlap the other calls; inactive = mostly above about 0.92. The list shows a part of the results.

Experiment: chemical genetic growth profiling, strain panel (AID 1159580);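 also: tested at 20 µM; growth read once vehicle control cultures reached saturation at 30 °C; 1 = growth at the plate median or of vehicle wells; lower values mean less growth of the strain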
Details: growth OD
[1] = S. cerevisiae deletion strains, locus YAL013W, strain DEP1, hits give low values
[2] = S. cerevisiae deletion strains, locus YBR229C, strain ROT2, hits give low values
[3] = S. cerevisiae deletion strains, locus YCL061C, strain MRC1, hits give low values
[4] = S. cerevisiae deletion strains, locus YDL101C, strain DUN1, hits give low values
[5] = S. cerevisiae deletion strains, locus YDL134C, strain PPH21, hits give low values
[6] = S. cerevisiae deletion strains, locus YDR150W, strain NUM1, hits give low values
[7] = S. cerevisiae deletion strains, locus YEL061C, strain CIN8, hits give low values
[8] = S. cerevisiae deletion strains, locus YGR078C, strain PAC10, hits give low values
[9] = S. cerevisiae deletion strains, locus YHR030C, strain SLT2, hits give low values
[10] = S. cerevisiae deletion strains, locus YHR087W, strain rtc3, hits give low values
[11] = S. cerevisiae deletion strains, locus YJR043C, strain POL32, hits give low values
[12] = S. cerevisiae deletion strains, locus YJR075W, strain HOC1, hits give low values
[13] = S. cerevisiae deletion strains, locus YKL190W, strain CNB1, hits give low values
[14] = S. cerevisiae deletion strains, locus YLR039C, strain RIC1, hits give low values
[15] = S. cerevisiae deletion strains, locus YLR058C, strain SHM2 (second series), hits give low values
[16] = S. cerevisiae deletion strains, locus YLR085C, strain ARP6, hits give low values
[17] = S. cerevisiae deletion strains, locus YLR262C, strain YPT6, hits give low values
[18] = S. cerevisiae deletion strains, locus YML094W, strain GIM5, hits give low values
[19] = S. cerevisiae deletion strains, locus YMR219W, strain ESC1, hits give low values
[20] = S. cerevisiae deletion strains, locus YMR263W, strain SAP30, hits give low values
[21] = S. cerevisiae deletion strains, locus YMR307W, strain GAS1, hits give low values
[22] = S. cerevisiae deletion strains, locus YNL153C, strain GIM3, hits give low values
[23] = S. cerevisiae deletion strains, locus YNL298W, strain CLA4 (second series), hits give low values
[24] = S. cerevisiae deletion strains, locus YNL322C, strain KRE1, hits give low values
[25] = S. cerevisiae deletion strains, locus YNR030W, strain Alg12, hits give low values
[26] = S. cerevisiae deletion strains, locus YPL055C, strain LGE1, hits give low values
[27] = S. cerevisiae deletion strains, locus YPL241C, strain CIN2, hits give low values
[28] = S. cerevisiae deletion strains, locus YPR135W, strain CTF4, hits give low values
[29] = S. cerevisiae strains, strain wild type, hits give low values

Measured: normalized growth

Cc1ccc(-c2csc(-c3ccc(Oc4ccc(C(F)(F)F)cn4)cc3)n2)c(C)c1
inactive: [1] 0.995 | [2] 1 | [3] 1.02 | [4] 1.03 | [5] 0.992 | [6] 1.01 | [7] 1 | [8] 1.01 | S. cerevisiae deletion strains, locus YGR229C, strain SMI1, hits give low values 0.996 | [9] 1.06 | [10] 0.995 | [11] 1.01 | [12] 1.03 | [13] 0.993 | [14] 1.03 | [15] 1 | [16] 1.17 | [17] 0.996 | [18] 1 | [19] 0.998 | [20] 1.03 | [21] 1.24 | [22] 1.02 | [23] 1 | [24] 1 | [25] 1 | [26] 1.01 | [27] 1.03 | [28] 0.966 | [29] 0.988

N#Cc1ccc(-c2csc(-c3ccc(Oc4ccc(C(F)(F)F)cn4)cc3)n2)cc1
inactive: [1] 0.98 | [2] 1 | [3] 1.01 | [4] 1.03 | [5] 0.986 | [6] 1.01 | [7] 1.01 | [8] 0.996 | [9] 1.03 | [10] 0.984 | S. cerevisiae deletion strains, locus YJL187C, strain SWE1, hits give low values 1 | [11] 1.01 | [12] 1.03 | [13] 1.01 | [14] 0.974 | [15] 1 | [16] 1.14 | [17] 0.974 | [18] 0.99 | [19] 1 | [20] 1.03 | [21] 1.32 | [22] 1.02 | [23] 1 | [24] 0.994 | [25] 1 | S. cerevisiae deletion strains, locus YOL006C, strain TOP1, hits give low values 1.05 | [26] 0.998 | [28] 0.88 | [29] 0.99
active: [27] 1.33 [resistant]
